Data as given in PubChem BioAssay AID1508623 (National Center for Advancing Translational Sciences (NCATS), 2021).
Hit rate of the full screen: of about 48,000 compounds, about 450 (0.94%) were called active. Another 19% or so got no clear call; they are omitted. This is one part of a sample in which actives are shown more often than they occur. Calls come from the whole dose curve; as a rule, active = well fitted inhibition curve with a large enough effect; inconclusive = small, poorly fitted or top-dose-only effect; inactive = no such curve, though single readings can be large or run the other way.

Assay: Primary qHTS for Identification of Small Molecule Inhibitors of Huntingtin Promoter Activity; note: nearly all actives have a fitted effect of over 50% in size
Settings: HEK293 HTT promoter firefly luciferase reporter (activity 0% = vehicle and -100% = no light), 24 h; series mostly up to 57.5 µM
From the text: Assay Provider: Russell L. Margolis M.D.
Department Neurology, Johns Hopkins University School of Medicine, Baltimore, MD
Huntington's Disease (HD) is a neurodegenerative disorder caused by a CAG repeat expansion in exon 1 of huntingtin (HTT). While there are currently no disease-modifying treatments for HD, recent efforts have focused on development of nucleotide-based therapeutics to lower HTT expression. As an alternative to siRNA or oligonucleotide methods, we hypothesized that suppression of HTT expression might be accomplished by small molecules that either (1) directly decrease HTT expression by suppressing HTT promoter activity or (2) indirectly decrease HTT expression by increasing the promoter activity of HTT-AS, the gene antisense to HTT that appears to inhibit expression of HTT.
We developed and employed a high throughput screen for modifiers of HTT and HTT-AS promoter activity using luminescent reporter HEK293 cells; of the 52,041 compounds tested, we identified 898 replicable hits. We used a rigorous stepwise approach to assess compound toxicity and the capacity of the compounds to specifically lower huntingtin protein in 5 different cell lines, including HEK293 cells, HD lymphoblastoid cells, mouse primary neurons, HD iPSCs differentiated into cortical-like neurons, and HD hESCs. We found no compounds which were able to lower huntingtin without lowering cell viability in all assays, though the potential efficacy of a few compounds at non-toxic doses could not be excluded.
SEQUENCE No. (1, 2, 3, etc.); […] (e.g., Cells, Incubation, Reagent, etc.); VALUE and DESCRIPTION.
1; Reagent; 4 uL; 2,500 Hek293 luciferase reporter cells per wells
3; Compound; 23 nL; Control inhibitor / compound library
5; Reagent; 2.5 uL; Firefly Luc reagent; Dual-Glo Luciferase Reporter Assay System (Promega)
6; Time; 10 min; room temperature incubation
7; Detection; Luminescence; FLuc
NOTES (numbers refer to sequence above)
1; High-throughput screening, measuring luminescence from a Hek293 luciferase reporter, was performed in 1,536 well white-walled tissue-culture treated plates. 2,500 cells were plated in 4 µL of Opti-MEM per well using a Multidrop Combi Reagent Dispenser (ThermoFisher).
2; Assay plates were cultured for 24 hours.
3; Control inhibitor (PTC124; final concentration of 50 uM) and compound library (at final concentrations of 460 nM - 57.5 uM) were added to the assay plate using the Kalypsis Pintool Robotic System equipped with 1536 pinheads.
4; Cells were then incubated for 24 hours at 37 degrees C prior to luminescence measurements.
5; In all cases, luminescence was measured using the Dual-Glo Luciferase Reporter Assay System (Promega) following the manufacturer's instructions.
6; Room temperature incubation.
7; Luminescence signal was obtained using the PerkinElmer ViewLux plate reader. Results were normalized to vehicle control (0% activity) and zero RLU (-100% activity).
Potency is the fitted concentration of half-maximal effect.

Potency, inactive:
Cc1c(C(=O)N(C)C)sc2c1c(=O)n(-c1ccc(F)cc1)c(=O)n2CC(=O)N(C)c1ccccc1
CCN1CCN(CCCNC(=O)c2cnn(-c3ccc(C)cc3C)c2C2CCN(C(=O)OC(C)(C)C)CC2)CC1
CCC(=O)Nc1c(C(=O)N2CCN(c3ccc(F)cc3)CC2)oc2ccccc12
CCc1ccc(CN(Cc2ccco2)C(=O)COc2ccc(Cl)c(C)c2)cc1
COc1ccc(NC(=O)c2ccco2)cc1NC(=O)c1ccc(C#N)cc1F
CC(C)NC(=O)C1CCC(Cn2c(=O)c3sccc3n(Cc3ccc(F)cc3)c2=O)CC1 (stereo not given)
CCc1nn(CC(=O)NCC(C)c2ccccc2)c(=O)c2cc3occc3n12 (stereo not given)
Cc1sc(C2C(C#N)=C(N)N(c3cccc(Cl)c3)C3=C2C(=O)CCC3)cc1CN1CCOCC1 (stereo not given)
CC(=O)N1CCCc2cc(S(=O)(=O)N3CCC(C(=O)NC4CCCCC4)CC3)ccc21
CCc1ccccc1NC(=O)c1ccc2nc(CCc3ccccc3)oc2c1
Cc1ccc(Cl)cc1N1CCN(S(=O)(=O)c2cc3[nH]c(=O)c(=O)[nH]c3cc2C)CC1
Cc1cc(NC(=O)CSc2ncc(C(=O)Nc3ccc(Cl)cc3)c(=O)n2C)no1
C[C@@H](NC(=O)c1ncnc(N)c1Cl)c1ncc(C(=O)Nc2cc(C(F)(F)F)c(Cl)cn2)s1
CCOC(=O)c1ccccc1NC(=O)CCc1c(C)nc2c(c1C)c(=O)n(C)c(=O)n2C
O=C(c1ccc2c(c1)N(Cc1ccccc1)C(=O)c1ccccc1S2(=O)=O)N1CCCC1
Cc1ccc(CNC(=O)CCc2c(C)nc3nc(CNC(=O)OC(C)(C)C)nn3c2C)cc1
Cc1ccc(Cl)cc1N1CCN(C(=O)CN2C(=O)COc3ccc(S(=O)(=O)N4CCOCC4)cc32)CC1
CCCN(CCC)CCNC(=O)Cn1cnc2sc(C)c(S(=O)(=O)N3CCC(C)CC3)c2c1=O
Cc1cccc(C(=O)NCCc2nc3ccccc3n2Cc2ccccc2Cl)c1
CC1CN(C(=O)N2CCC(C(=O)NCc3cccs3)CC2)c2ccccc2O1 (stereo not given)
CCc1ccc(NC(=O)CN2C(=O)CCSc3ccc(S(=O)(=O)N4CCCC4)cc32)cc1
CCS(=O)(=O)N1CCc2cc(C(=O)NCc3ccc(C)cc3)ccc21
CN(C(=O)CN1C(=O)CCSc2ccc(S(=O)(=O)N3CCCC3)cc21)c1ccccc1
COC(=O)c1ccc(OC)c(Cn2c(=O)n(Cc3ccccc3)c(=O)c3c2c2cc(OC)ccc2n3C)c1
O=C(Nc1ccc2nc(SCC(=O)N3CCc4ccccc43)sc2c1)c1ccccc1F
Cc1ccc2nc(CNC(=O)c3ccccc3)[nH]c2c1
CCc1ccccc1NC(=O)Cn1c(=O)n(CC2CCC(C(=O)NCCc3ccccc3)CC2)c(=O)c2ccccc21 (stereo not given)

Potency, active:
COc1cc(NS(=O)(=O)c2ccc3c(c2)OCC(C(=O)N2CCCC2)O3)cc(OC)c1 (stereo not given) 14.1 µM
O=C(NCc1ccc(F)cc1)c1ccc2nc(N3CCCCC3)sc2c1 8.91 µM
Cc1ccc(NC(=O)c2cc(S(=O)(=O)NCCC3=CCCCC3)ccc2F)cc1C 28.2 µM
